About 83,000 compounds went through this panel and 20% of them were active in at least one assay; those are over-represented in the sample as a whole.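 How to read the values: 0–100, growth inhibition (40 = 60% inhibited); 0, no net growth; -100 to 0, cell death (-40 = 40% of starting cells died; -100 = all dead).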 Active and inactive are the calls of the source. Rule for the calls: active = growth percent below 10; inactive = the rest.
The compounds below were run on NCI-H226 lung (assay: NCI-60 one-dose screen, 48 h (100 = growth as untreated, 0 = no growth, -100 = all killed)). Conditions: 10 µM unless noted.
With Cc1cccc(NC(=O)c2sc3nc4c(cc3c2N)CCC4)c1C the growth was 43.7% (inactive).
Nc1c(C(=O)Nc2c(Cl)cccc2Cl)sc2nc3c(cc12)CCCCC3 was tested, and the growth was 61.8% (inactive).
For COc1cc(OC)c(C(=O)/C=C/c2ccc(C(F)(F)F)cc2)c(OC)c1, the growth was 64.7% (inactive).
In the case of Cn1c(-c2nonc2NC(=O)c2ccc(F)cc2)nc2ccccc21, the growth is reported as 96% (inactive).
In the case of CCOC(=O)C1=C(CSC(=S)N(C2CCCCC2)C2CCCCC2)N(C)C(=O)NC1c1ccccc1 (stereo not drawn), the growth is reported as 58.8% (inactive).
COC12CC(=O)C(C(C)=O)=C(O)C1(C)c1c(O)c(C)c(O)c(C(C)=O)c1O2 (stereo not drawn) was tested, and the growth was 81.2% (inactive).
With COc1ccc(C2=CC(c3ccc(Oc4ccnc5cc(Cl)ccc45)c(OC)c3)c3c(nc(OC)[nH]c3=O)N2)cc1 (stereo not drawn) the growth was 88.9% (inactive).
In the case of COc1ccc(Cn2cc(COc3cc(/C=C/C(=O)c4cc(OC)c(OC)c(OC)c4)ccc3OC)nn2)cc1, the growth is reported as 89.4% (inactive).
With O=C(Nc1ccc(OCc2nnc(-c3ccc(Cl)cc3)o2)c(F)c1)Nc1ccc(Cl)c(Cl)c1 the growth was 78.7% (inactive).
In the case of O=C(CNc1ccc(Cl)cc1)Nc1ccc(-c2nc3ccccc3s2)cc1, the growth is reported as 58.1% (inactive).

These compounds were tested on NCI-H322M lung in the same assay as above. Conditions: 10 µM unless noted.
In the case of CCC1CCc2nc3sc(C(=O)Nc4ccccc4F)c(N)c3cc2C1 (stereo not drawn), the growth is reported as 92.8% (inactive).
In the case of Cc1nn(-c2ccc(Cl)cc2)c(=O)n1CCOc1ccccc1Cl, the growth is reported as 111% (inactive).
With COc1cc(/C=C2\CCCC3=C2NC(C)=NC3c2cc(OC)c(OC)c(OC)c2)cc(OC)c1OC (stereo not drawn) the growth was 41.1% (inactive).
c1ccc([P+](CCC[P+](c2ccccc2)(c2ccccc2)c2ccccc2)(c2ccccc2)c2ccccc2)cc1 was tested, and the growth was 79.5% (inactive).
With CC1=C(C#N)C(C)(C)C(C#N)=C(C)N1 the growth was 109% (inactive).
With COc1cc(C(=O)OCCCCCCCCCCC[P+](c2ccccc2)(c2ccccc2)c2ccccc2)ccc1O the growth was 1.65% (active).
Nc1c(C(=O)Nc2ccccc2)sc2nc3c(cc12)CCCCC3 was tested, and the growth was 21.3% (inactive).
For COc1cccc(C2CC(=O)Nc3c2c(C)nn3-c2nc3ccccc3[nH]2)c1OC (stereo not drawn), the growth was 60% (inactive).
In the case of COc1cc(C(=O)/C=C/c2cc(C(=O)c3cc(OC)c(OC)c(OC)c3)ccc2OC)ccc1N, the growth is reported as 7.82% (active).
In the case of COc1ccc(NC(=O)c2cc3ccccc3nc2Nc2cc(OC)c(OC)c(OC)c2)cc1, the growth is reported as 90.2% (inactive).
For O=S(=O)(O)CCl, the growth was 105% (inactive).
For O=C(CN1CCOCC1)Nc1ccc(-c2nc3ccccc3s2)cc1, the growth was 100% (inactive).
With COc1cc(/C=C\c2cc(OC)c(OC)c(OC)c2)cc(N/C=C\C(=O)c2c[nH]c3ccccc23)c1OC the growth was 80.4% (inactive).
In the case of CC(C)C[C@H](NC(=O)[C@@H](Cc1ccccc1)n1ccc(Nc2ccccc2)cc1=O)B(O)O, the growth is reported as 43.5% (inactive).
For Cc1ccc2c(c1)C(=O)C(c1c(-c3[nH]c(=O)c4ccc(C)cc4c3O)c(O)c3ccccc3c1O)=NC2=O, the growth was 38.8% (inactive).
C=CCn1c(C)nc2ccc(Nc3nc(Nc4ccc(F)cc4)nc4ccccc34)cc21 was tested, and the growth was 85.5% (inactive).
In the case of COc1ccccc1CNCCCN1C(=O)c2ccc3c4c(ccc(c24)C1=O)C(=O)N(CCCNCCCCNCCCCN)C3=O, the growth is reported as -21.5% (active).
For COc1ccc2c(c1)C(=O)/C(=C/c1ccc(O)cc1)O2, the growth was 86.6% (inactive).
In the case of COc1ccc(-c2cn[nH]c2-c2cc(OC)c3c(c2)OCO3)cc1, the growth is reported as 15% (inactive).
CCCCCCCCCCCCNC(=S)N/N=C/c1ccc(Cl)c(Cl)c1 was tested, and the growth was 112% (inactive).
O=C1Nc2ccc(Br)cc2C1=N/C=c1\[nH]c(=O)/c(=C/c2ccc(Cl)cc2)s1 was tested, and the growth was 93.2% (inactive).
In the case of O=C(CNc1c(Cl)cccc1Cl)Nc1ccc(-c2nc3ccccc3s2)cc1, the growth is reported as 94.6% (inactive).
With CCn1c(=O)c2c(=O)c3c4c(oc3oc2c2ccccc21)C(=O)c1ccccc1C4=O the growth was 97.7% (inactive).
In the case of CN1CCN(c2ccc3cc(-c4nc5ccccc5[nH]4)c(=O)oc3c2)CC1, the growth is reported as 105% (inactive).
In the case of COc1ccc(OC)c(C(=O)c2oc3ccc(Br)cc3c2N)c1, the growth is reported as 20.9% (inactive).
With Cc1ccc(Cn2c(-c3nonc3N)nc3ccccc32)cc1 the growth was 86% (inactive).
In the case of Cc1ccc(S(=O)(=O)NCCCNc2nccc(-c3c(-c4ccccc4)nc4sccn34)n2)cc1, the growth is reported as 78.4% (inactive).
In the case of COC1=CC(c2ccc[nH]2)=N/C1=C\c1[nH]c(C)c(C(=O)CCCCC(=O)Oc2ccc3c(c2)CCC2C3CC[C@]3(C)[C@@H](O)CC[C@@H]23)c1C (stereo partly drawn), the growth is reported as 62.9% (inactive).
With Cc1cccc(NC(=O)c2sc3nc4c(cc3c2N)CCC4)c1C the growth was 40.1% (inactive).
In the case of Nc1c(C(=O)Nc2c(Cl)cccc2Cl)sc2nc3c(cc12)CCCCC3, the growth is reported as 85.4% (inactive).
For COc1cc(OC)c(C(=O)/C=C/c2ccc(C(F)(F)F)cc2)c(OC)c1, the growth was 62% (inactive).
With Cn1c(-c2nonc2NC(=O)c2ccc(F)cc2)nc2ccccc21 the growth was 102% (inactive).
With CCOC(=O)C1=C(CSC(=S)N(C2CCCCC2)C2CCCCC2)N(C)C(=O)NC1c1ccccc1 (stereo not drawn) the growth was 91.9% (inactive).
In the case of COC12CC(=O)C(C(C)=O)=C(O)C1(C)c1c(O)c(C)c(O)c(C(C)=O)c1O2 (stereo not drawn), the growth is reported as 71.4% (inactive).
With COc1ccc(C2=CC(c3ccc(Oc4ccnc5cc(Cl)ccc45)c(OC)c3)c3c(nc(OC)[nH]c3=O)N2)cc1 (stereo not drawn) the growth was 72.9% (inactive).
With COc1ccc(Cn2cc(COc3cc(/C=C/C(=O)c4cc(OC)c(OC)c(OC)c4)ccc3OC)nn2)cc1 the growth was 52.4% (inactive).
With O=C(Nc1ccc(OCc2nnc(-c3ccc(Cl)cc3)o2)c(F)c1)Nc1ccc(Cl)c(Cl)c1 the growth was 54.7% (inactive).
With O=C(CNc1ccc(Cl)cc1)Nc1ccc(-c2nc3ccccc3s2)cc1 the growth was 80.3% (inactive).
